Gal4-VP16 FLuc: counter-screen for ROR gamma inhibitors: Gal4-VP16 reporter. Drosophila S2 Gal4-VP16 UAS-luciferase, luminescence, 20 h. Potency, µM (top dose mostly 53.6 µM), for the others: at the highest dose activity, negative = inhibition, usual class: inhibitors. actives 3.5% (n = 310,000). AID 2546;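 note: Gal4-VP16 expression switched on by copper sulfate through the metallothionein promoter; potency is the fitted concentration of half-maximal effect; % is set by controls: 0 for no effect and ±100 for the full control effect; nearly all actives have a fitted effect of over 50% in size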
RORg inh: blocks mouse ROR gamma transcriptional activity; AID 2551; P51450; Drosophila S2 Gal4-RORgamma UAS-luciferase reporter, 20 h; Potency, µM (doses to about 53.6 µM), for the others: at the highest dose activity change, negative = inhibition, actives largely listed as inhibitors; actives 5.4% (n = 310,000); note: potency is the fitted concentration of half-maximal effect; % is set by controls: 0 for no effect and ±100 for the full control effect; nearly all actives have a fitted effect of over 60% in size
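Schneider cells (Drosophila), stable Gal4 DBD–ROR gamma + UAS-luc; 1 hr cmpd preincubation; Cu2+ induction 700 uM final; 20 hr ambient; luminescence.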
ERG-DNA inh: ERG Ets/DNA interaction inhibition; P11308; fluorescence polarization, His-ERG Ets domain / labelled DNA; Potency, µM (titrated, usually from 76.9 µM), for inactives: top-dose FP activity, negative = inhibition, usual class: inhibitors; actives 0.028% (n = 370,000); AID 624246; active = well fitted inhibition curve with a large enough effect in the polarisation, with a control signal flat; inconclusive = small, poorly fitted or top-dose-only effect, or effect the other way, or a change in a side signal; inactive = no such curve, though single readings can be large or run the other way; the % refers to the polarisation;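 note: polarization taken with two DNA probes labelled with fluorescein and Texas red; potency is the fitted concentration of half-maximal effect; % of control where 0% means no effect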
Target sequence (P11308 whole entry, looked up, the tested form may be a part): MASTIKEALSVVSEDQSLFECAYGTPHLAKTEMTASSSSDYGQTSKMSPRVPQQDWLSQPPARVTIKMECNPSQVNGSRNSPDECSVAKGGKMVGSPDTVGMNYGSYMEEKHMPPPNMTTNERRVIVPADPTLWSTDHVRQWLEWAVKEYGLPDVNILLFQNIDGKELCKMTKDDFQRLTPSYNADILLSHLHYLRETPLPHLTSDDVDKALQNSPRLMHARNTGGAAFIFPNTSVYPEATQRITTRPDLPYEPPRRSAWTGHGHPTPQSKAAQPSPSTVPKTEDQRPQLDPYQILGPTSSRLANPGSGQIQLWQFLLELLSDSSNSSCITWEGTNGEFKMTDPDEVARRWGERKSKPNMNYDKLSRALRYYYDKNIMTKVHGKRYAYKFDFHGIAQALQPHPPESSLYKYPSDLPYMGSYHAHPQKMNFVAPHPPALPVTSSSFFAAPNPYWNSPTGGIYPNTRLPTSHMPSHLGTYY
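His-tagged ERG Ets domain (1 uM in the protein solution; 300mM KCl, 50mM Tris-HCl, 1mM EDTA, 1mM DTT, pH 7.5) received compound, then a probe mix of 5 nM fluorescein-DNA and 100nM Texas-615-DNA. Fluorescence polarization was read for both dyes.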
Giardia killer: kills Giardia lamblia | actives 0.15% (n = 340,000) | activity change, % at 7.66 µM, hits read low | Giardia lamblia trophozoite viability; in the data active = activity change below about -80%; inconclusive = between about -30% and that limit;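 note: parasites exposed to compound for two days anaerobically before the ATP read; % is set by controls: 0 for no effect and ±100 for the full control effect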
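Giardia lamblia trophozoites (100 cells/well) were incubated with compounds for 48 h at 37 deg C under anaerobic conditions. Viability was read as ATP content by one-step luminescence after 15-30 min at room temperature.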
a7 integrin act: integrin-mediated muscular dystrophy alleviation activation | Potency, µM (titrated, usually from 38.3 µM), for the others: at the highest dose activation, most hits filed as activators | alpha7betagal myoblasts, beta-gal FDG fluorescence, 48 h | actives 0.064% (n = 350,000);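 note: potency is the fitted concentration of half-maximal effect; 100% = response of the positive control SU9516; nearly all actives have a fitted effect of over 60% in size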
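alpha7betagal+/- myoblasts (passage 13, 250/well) treated 48 h at 37C with compounds at 1:260 dilution of DMSO stock. Lysed, then beta-galactosidase activity read as FDG fluorescence (ex 480/em 540) after 30 min, with pre-read for autofluorescence.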
Starred values were filed as active, the others as inactive; ? = inconclusive; . = not tested or not shown; [ ] = dose if it differs, or a comment. Shown is part of a subset that was picked to be rich in hits. Unless noted, calls come from the whole dose curve; as a rule, active = well fitted curve in the direction sought with a large enough effect; inconclusive = small, poorly fitted or top-dose-only effect, or another doubt; inactive = no such curve, though single readings can be large; an effect the other way counts as inactive or inconclusive.

SMILES	Gal4-VP16 FLuc	RORg inh	ERG-DNA inh	Giardia killer	a7 integrin act
Cc1ccc(C)c(OCc2cc(C(=O)N(C)Cc3nccn3C)no2)c1	-6.3%	-9.8%	-0.6%	-9.9	-9.8%
Oc1ccccc1N=Nc1ccccc1O	-23.8%	1.41µM*	6.2%	5.3	-29.4%
Cc1ccc(-c2nc(CSCC(=O)Nc3cc(C)on3)c(C)o2)cc1	6.31µM*	?	-3.3%	-12.8	16.2%
Cc1cc(SCC(=O)c2cccs2)n2nc(C)c(-c3ccccc3)c2n1	5.62µM*	3.16µM*	0.2%	2.1	-20.9%
Cc1ccc(NC(=O)CN2C(=O)S/C(=C/c3ccncc3)C2=O)cc1	-12.1%	13.0%	3.1%	2.1	-18.9%
C=CCN1C(=S)CC(c2ccccc2)=Nc2ccccc21	-8.9%	?	-1.1%	12.4	0.2%
Cc1nn(CC(=O)NCc2ccc(F)cc2)c2ccccc12	.	.	5.9%	.	.
COc1ccc(N2CCN(C(=O)COC(=O)CCOc3ccc(C(C)(C)C)cc3)CC2)cc1	.	.	3.4%	-16.1	3.1%
CCOC(=O)[C@@H]1[C@H]2COc3cc(OC)ccc3[C@@H]2N2C(=O)N(c3ccc(Br)cc3)C(=O)[C@@]12C	-2.9%	7.94µM*	11.9%	-3.9	6.3%
CC(=O)Oc1ccc(/C=N/NS(=O)(=O)c2ccccc2)cc1	1.5%[10 µM]	3.3%	-3.4%	-18.9	0.0%
Cc1ccc(-c2noc(CCC(=O)NCCCN3CCN(c4cccc(Cl)c4)CC3)n2)cc1	14.1µM*	3.98µM*	-5.2%	4.8	-54.5%
C=CCNC(=S)NC(=O)c1oc2ccccc2c1C	?	6.31µM*	-8.8%	6.8	26.2%
Cc1ccc(Nc2nc(N)[nH]c(=O)c2N=O)cc1	2.4%	-10.0%	12.6%	11.9	4.2%
COc1cc(CCC(=O)Nc2ccc(C)c(S(=O)(=O)N3CCCCCC3)c2)cc(OC)c1OC	.	.	.	-6.1	-12.2%
S=C1Cc2ccccc2C(c2ccc(Cl)cc2)N1 (centres undefined)	5.62µM*	6.31µM*	-4.3%	5.6	21.1%
C/C(=N\Nc1nc(C)cc(-c2ccccc2)n1)c1ccccc1	5.01µM*	3.55µM*	8.5%	2.6	?
NC(=O)C1CC2(NC(=O)NC2=O)c2cc(F)ccc2O1 (centres undefined)	3.9%	2.7%	.	.	.
O=C(O)Cc1sc(N/N=C\c2ccccc2)nc1-c1ccccc1	-24.5%	-27.5%	18.1%	-11.4	5.1%
CCN(CC)CCCC(C)n1c(-c2ccccc2)nc2c(NCCOC)nc(C)nc21 (centres undefined)	-3.9%	-36.1%	.	.	.
COc1ccc(C(=O)NCCS(=O)(=O)N(C)C2CCCCC2)cc1	.	.	.	-5.7	-25.1%
CCN(c1ccccc1)S(=O)(=O)c1ccc(NC(=O)c2cc(=O)c3cc(C)c(C)cc3o2)cc1	.	.	1.6%	.	.
CCCCN=C(Nc1ccc(Cl)cc1)c1cccnc1	-5.2%	-42.3%	3.0%	-19.8	-2.9%
O=c1c2cc(Br)ccc2[nH]c(=S)n1Cc1ccccc1	3.55µM*	2.51µM*	-1.2%	2.6	-4.0%
CC(Oc1ncnc2ccccc12)C(=O)Nc1cccc(S(=O)(=O)N2CCOCC2)c1 (centres undefined)	-6.6%	36.9%	-0.2%	-8.5	-34.0%
Cc1cc(C)nc(SCc2cn3c(C)cccc3n2)n1	0.9%	?	-8.8%	-4.8	36.3%
SMILES	Gal4-VP16 FLuc	RORg inh	ERG-DNA inh	Giardia killer	a7 integrin act
CCOc1ccc(N/C=C/C(=O)c2ccccc2)c([N+](=O)[O-])c1	7.08µM*	7.08µM*	1.3%	-7.6	4.9%
CCOc1ccccc1C(=O)NN1C(=O)CCC1=O	?	6.31µM*	1.9%	-11.6	-1.5%
Cc1ccsc1/C=N/NC(=O)c1nnn(-c2nonc2N)c1C	?	?	-6.5%	10.3	16.7%
O=C1NCCN(C(=O)CCc2nnc(-c3ccsc3)o2)C1c1ccc(F)cc1 (centres undefined)	-13.0%	22.0%	-7.8%	-3.3	18.9%
COc1ccc(N2CCN(C(=O)c3cccc(F)c3)CC2)c([N+](=O)[O-])c1	-22.2%	-6.9%	2.5%	-12.5	15.0%
Cc1cccc(NC(=S)NC(=O)c2ccc(Br)o2)c1C	?	3.55µM*	3.8%	4.3	0.7%
CCOc1ccccc1CNC(=O)c1ccc2nc(CCc3ccccc3)oc2c1	.	.	-1.1%	.	.
CSc1cccc(NC(=S)N2CCCN(Cc3ccc(F)cc3)C2)c1	-2.8%	?	9.3%	-3.4	-25.1%
O=[N+]([O-])c1ccc(/C=N/NC(=S)Nc2ccccc2C(F)(F)F)o1	?	11.2µM*	12.8%	-12.3	-18.7%
O=C(NCCc1ccccc1)c1ccc2c(c1)OCCO2	1.26µM*	1.41µM*	-16.7%	-81.2*	-1.3%
Cc1cccc(OCCCCCn2ccnc2)c1	9.3%	?	11.0%	2.9	2.3%
O=C(Nc1nc2ccccc2[nH]1)c1ccccc1OC(F)F	10µM*	7.94µM*	-4.6%	?	-14.3%
Cc1cc(C)n(-c2nc(SCC(=O)O)c3c4c(sc3n2)CCCC4)n1	-6.9%	?	.	.	.
O=C(c1csnn1)N1CCC2(CC1)CN(c1ccncc1)C2	-12.4%	-10.6%	.	.	.
CCOc1ccc(C(=O)N/N=C/c2cc(Cl)ccc2[N+](=O)[O-])cc1	5.62µM*	?	-7.4%	24.3	8.8%
CC(=O)Nc1ccc(N2C(=O)CC(Sc3nc4ccccc4s3)C2=O)cc1 (centres undefined)	-2.2%[10 µM]	2.24µM*	6.2%	-6.9	15.8%
Cc1ccc(/C=C2\SC(=S)N(CC(=O)Nc3cccnc3)C2=O)cc1	-4.3%	8.5%	21.6%	13.1	29.5%
O=C(Nc1nc2n(n1)C(c1ccccc1)C=C(c1ccccc1)N2)c1ccccc1 (centres undefined)	.	.	1.6%	.	.
COc1cc(/C=N/NC(=O)c2ccc(F)cc2)ccc1OC(=O)c1ccco1	-3.9%	12.6µM*	-4.4%	-12.8	13.0%
CCCCNC(=S)NC1CCCC1	17.8µM*	10µM*	4.2%	0.6	23.7%
COc1ccc(-c2n[nH]c(=S)n2-c2ccc(Br)cc2)cc1OC	?	20µM*	-3.1%	-5.4	-9.4%
CCOc1ccc(CCNC(=O)C(CC)n2nc(C)c3c(C)n(-c4ccccc4)nc3c2=O)cc1 (centres undefined)	.	.	-4.5%	.	.
Cc1cc(C(=O)NNS(=O)(=O)c2cc(C(=O)O)ccc2Cl)c(C)n1-c1ccccc1	.	.	13.3%	-4.6	5.6%
COc1ccc2nc3c(cc2c1)Cc1ccccc1-3	2.51µM*	2.51µM*	.	.	.

Compound activity as filed in PubChem.
